Counter-ions that a name gives are not always drawn. ± gives the standard deviation of the averaged measurements.

One test relates to E. coli TESEC Mtb DapB. The test can be described thus: growth (OD600 after 10 h); higher = more growth (less inhibition). To be noted: arabinose induction (level): High; compound 0.1 mM; raw OD600 reference: median of DMSO wells […], cell-free background 0.041. As for the experimental part: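 TESEC E. coli strains in which the native enzyme is deleted and replaced by arabinose-inducible Mtb Asd, DapB, CysH or TrpD, each grown in its selective medium. Strains were screened against the Prestwick library at 0.1 mM and 1% DMSO in 384-well format at low and high arabinose induction. Growth is read as OD600 after 10 h in triplicate.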
As to `CC[C@@]1([C@@H]2O[C@@H]([C@H]3O[C@@](O)(CO)[C@H](C)C[C@@H]3C)C[C@@H]2C)CC[C@H]([C@]2(C)CC[C@]3(C[C@H](O)[C@@H](C)[C@@H]([C@@H](C)[C@@H](OC)[C@H](C)C(=O)O)O3)O2)O1` [Monensin sodium salt], the growth was 0.162 ± 0.01.

Turning to `CCC(=O)O[C@@](Cc1ccccc1)(c1ccccc1)[C@@H](C)CN(C)C` [Levopropoxyphene napsylate], the growth stood at 0.175 ± 0.026.

For `Clc1ccc(C(OCCN2CCCCC2)c2ccccc2)cc1` (stereo not given) [Cloperastine hydrochloride], the growth came out at 0.146 ± 0.012.

`CN1[C@@H]2C[C@@H](OC(=O)[C@H](CO)c3ccccc3)C[C@H]1[C@@H]1O[C@@H]12` [Scopolamine hydrochloride] gave a growth of 0.201 ± 0.031.

For the compound `C[C@@H]1CN([C@H]2CC[C@](C#N)(c3ccc(F)cc3)CC2)CC[C@]1(C(=O)O)c1ccccc1` [Levocabastine hydrochloride], the growth worked out at 0.192 ± 0.0051.

Turning to `C#C[C@]1(O)CC[C@H]2[C@@H]3CCC4=CC(=O)CCC4=C3C=C[C@@]21CC` [Gestrinone], the growth came to 0.179 ± 0.015.

`COc1ccc(CCN)cc1OC` [Homoveratrylamine] had a growth of 0.188 ± 0.012.

The compound `CC(Cc1ccc(O)cc1)NCC(O)c1cc(O)cc(O)c1` (stereo not given) [Fenoterol hydrobromide] returned a growth of 0.201 ± 0.017.

Take `CC(C)CC(N(C)C)C1(c2ccc(Cl)cc2)CCC1` (stereo not given) [Sibutramine HCl]: the growth turned out to be 0.161 ± 0.014.

Compound `C[C@@H]1O[C@@H](O[C@@H]2C=C3CC[C@@H]4[C@H](CC[C@]5(C)[C@@H](c6ccc(=O)oc6)CC[C@]45O)[C@@]3(C)CC2)[C@H](O)[C@H](O)[C@H]1O` [Proscillaridin A] showed a growth of 0.163 ± 0.004.

In the case of `NCC1(CC(=O)O)CCCCC1` [Gabapentin], the growth is 0.215 ± 0.016.

Compound `CC(NC(C)(C)C)C(=O)c1cccc(Cl)c1` (stereo not given) [Bupropion hydrochloride] had a growth of 0.202 ± 0.0039.

As to `CNC(C)(C)Cc1ccccc1` [Mephentermine hemisulfate], the growth was 0.208 ± 0.012.

The compound `NCCCNCCSP(=O)(O)O` [Amifostine] displayed a growth of 0.196 ± 0.0064.

`CC[C@@]1(O)C(=O)OCc2c1cc1n(c2=O)Cc2cc3ccccc3nc2-1` [Camptothecine (S,+)] displayed a growth of 0.199 ± 0.01.

Regarding `Oc1ccc2c3c1O[C@H]1[C@@H](O)CC[C@@]4(O)[C@@H](C2)N(CC2CCC2)CC[C@]314` [Nalbuphine hydrochloride], the growth was found to be 0.195 ± 0.011.

`CCCN1C[C@H](CSC)C[C@@H]2c3cccc4[nH]cc(c34)C[C@H]21` [Pergolide mesylate] gave a growth of 0.2 ± 0.027.

The compound `CN1CCN(C(=O)OC2c3nccnc3C(=O)N2c2ccc(Cl)cn2)CC1` (stereo not given) [Zopiclone] showed a growth of 0.194 ± 0.0097.

Regarding `CCC(=O)O[C@H]1CC[C@H]2[C@@H]3CCC4=CC(=O)CC[C@]4(C)[C@H]3CC[C@]12C` [Testosterone propionate], the growth is 0.214 ± 0.0086.

On to `C[C@]12CCC(=O)C(O)=C1CC[C@@H]1[C@@H]2CC[C@]2(C)C(=O)CC[C@@H]12` [Formestane], for which the growth was 0.156 ± 0.01.

Staying with this test, now noted: arabinose induction (level): Low; compound 0.1 mM; raw OD600 reference: median of DMSO wells 0.227, cell-free background 0.041.
`CC[C@@]1([C@@H]2O[C@@H]([C@H]3O[C@@](O)(CO)[C@H](C)C[C@@H]3C)C[C@@H]2C)CC[C@H]([C@]2(C)CC[C@]3(C[C@H](O)[C@@H](C)[C@@H]([C@@H](C)[C@@H](OC)[C@H](C)C(=O)O)O3)O2)O1` [Monensin sodium salt] displayed a growth of 0.167 ± 0.0025.

`CCC(=O)O[C@@](Cc1ccccc1)(c1ccccc1)[C@@H](C)CN(C)C` [Levopropoxyphene napsylate] returned a growth of 0.205 ± 0.011.

`Clc1ccc(C(OCCN2CCCCC2)c2ccccc2)cc1` (stereo not given) [Cloperastine hydrochloride] gave a growth of 0.163 ± 0.0059.

`CN1[C@@H]2C[C@@H](OC(=O)[C@H](CO)c3ccccc3)C[C@H]1[C@@H]1O[C@@H]12` [Scopolamine hydrochloride] displayed a growth of 0.228 ± 0.03.

For `C[C@@H]1CN([C@H]2CC[C@](C#N)(c3ccc(F)cc3)CC2)CC[C@]1(C(=O)O)c1ccccc1` [Levocabastine hydrochloride], the growth was found to be 0.265 ± 0.029.

The compound `C#C[C@]1(O)CC[C@H]2[C@@H]3CCC4=CC(=O)CCC4=C3C=C[C@@]21CC` [Gestrinone] registered a growth of 0.212 ± 0.013.

Take `COc1ccc(CCN)cc1OC` [Homoveratrylamine]: the growth stood at 0.217 ± 0.054.

The compound `CC(Cc1ccc(O)cc1)NCC(O)c1cc(O)cc(O)c1` (stereo not given) [Fenoterol hydrobromide] registered a growth of 0.235 ± 0.05.

As to `CC(C)CC(N(C)C)C1(c2ccc(Cl)cc2)CCC1` (stereo not given) [Sibutramine HCl], the growth came out at 0.185 ± 0.012.

For the compound `C[C@@H]1O[C@@H](O[C@@H]2C=C3CC[C@@H]4[C@H](CC[C@]5(C)[C@@H](c6ccc(=O)oc6)CC[C@]45O)[C@@]3(C)CC2)[C@H](O)[C@H](O)[C@H]1O` [Proscillaridin A], the growth was found to be 0.173 ± 0.019.

For the compound `NCC1(CC(=O)O)CCCCC1` [Gabapentin], the growth turned out to be 0.278 ± 0.045.

In the case of `CC(NC(C)(C)C)C(=O)c1cccc(Cl)c1` (stereo not given) [Bupropion hydrochloride], the growth came out at 0.261 ± 0.086.

In the case of `CNC(C)(C)Cc1ccccc1` [Mephentermine hemisulfate], the growth was 0.221 ± 0.0061.

On to `NCCCNCCSP(=O)(O)O` [Amifostine], for which the growth was 0.209 ± 0.0086.

Turning to `CC[C@@]1(O)C(=O)OCc2c1cc1n(c2=O)Cc2cc3ccccc3nc2-1` [Camptothecine (S,+)], the growth was 0.228 ± 0.039.

On to `Oc1ccc2c3c1O[C@H]1[C@@H](O)CC[C@@]4(O)[C@@H](C2)N(CC2CCC2)CC[C@]314` [Nalbuphine hydrochloride], for which the growth stood at 0.214 ± 0.029.

On to `CCCN1C[C@H](CSC)C[C@@H]2c3cccc4[nH]cc(c34)C[C@H]21` [Pergolide mesylate], for which the growth came to 0.234 ± 0.049.

Take `CN1CCN(C(=O)OC2c3nccnc3C(=O)N2c2ccc(Cl)cn2)CC1` (stereo not given) [Zopiclone]: the growth came out at 0.224 ± 0.04.

Take `CCC(=O)O[C@H]1CC[C@H]2[C@@H]3CCC4=CC(=O)CC[C@]4(C)[C@H]3CC[C@]12C` [Testosterone propionate]: the growth was found to be 0.189 ± 0.002.

In turn, `C[C@]12CCC(=O)C(O)=C1CC[C@@H]1[C@@H]2CC[C@]2(C)C(=O)CC[C@@H]12` [Formestane] yielded a growth of 0.159 ± 0.0083.

The values are drawn from the supplement of paper PMC9262897, “Low-cost anti-mycobacterial drug discovery using engineered E. coli” (Nature Communications, 2022).
